This passage reports outcome results from PubChem BioAssay AID504882 (Broad Institute, 2011).

In all, about 1,200 compounds went through this assay and about 290 (24%) were called active. About 9% were inconclusive and are not listed. The rule behind the calls is not given here. Only a sample is shown. Results with a measured potency or affinity are listed apart.

A short description of this assay: LCL viability reduction – cell-based, plate reader, cherry-picks, set 2, cytotoxicity control, dose response (AID 504882). Conditions: EBV lymphoblastoid cells (LCL) viability; series mostly up to 19.5 µM.
`CC(=O)c1sc(NC(=O)C2COc3ccccc3O2)nc1C` (centres undefined): the compound was called inactive.

Consider `Cc1nc2ncccn2c1-c1csc(Nc2ccccc2)n1`, for which the compound was classed as inactive.

Consider `O=C(COC(=O)c1cc2ccccc2cc1O)NCc1ccccc1`, for which the result was inactive.

For `CCNc1nc(CN2CCOCC2)nc2sc3c(c12)CCC3`, the call was inactive.

Take `O=c1c(O)c(-c2ccc(O)c(O)c2)oc2cc(O)cc(O)c12`: the outcome was inactive.

As to `O=C(O)[C@@H]1[C@H]2C[C@H]3c4[nH]c5ccccc5c4CCN3C[C@@H]2CC[C@@H]1O`, the call was inactive.

As to `CC1=NN(C(N)=S)C(=O)C1N=Nc1cccc(C(=O)O)c1` (centres undefined), the outcome was inactive.

For the compound `Cc1ccc(C(=O)Nc2ccc3c(c2)OCCO3)c(Cl)c1`, the compound was classed as inactive.

As for `Cc1ccc(C)c(S(=O)(=O)N2CCN(C(=O)c3ccc(C)s3)CC2)c1`, the compound was classed as inactive.

Turning to `N#Cc1c(Nc2ccccc2)sc(C(=O)c2ccc(F)cc2)c1N`, the compound was classed as inactive.

Turning to `CNC(=S)Nc1ccc2nc(C)c(C)nc2c1`, the call was inactive.

On to `Oc1[nH]c2ccccc2c1N=Nc1c(F)c(F)c(Cl)c(F)c1F`, for which the outcome was inactive.

In the case of `CCn1nnc2cc(C(=O)NCCc3ccccc3F)ccc21`, the compound was classed as inactive.

Take `O=C(Nc1cccc(C(=O)O)c1)Nc1ccccc1Cl`: the compound was called inactive.

Turning to `CCc1ccc(/C=N/NC(=O)c2ccccn2)cc1`, the compound was classed as inactive.

As to `Cc1ccc(C(=O)Nc2nnc(SCC(=O)N3CCCc4ccccc43)s2)cc1`, the compound was called inactive.

As for `CCC(Oc1ccccc1)C(=O)NC1CCSC1=O` (centres undefined), the outcome was inactive.

In the case of `O=C(O)/C=C/c1ccc2ccccc2n1`, the outcome was inactive.

`CN(C)CCN(Cc1ccc(Cl)cc1)c1ccccn1`: the outcome was inactive.

For `Cc1ccc(C(=O)Nc2cccc(C(=O)O)c2)cc1S(=O)(=O)N1CCCCC1`, the compound was classed as inactive.

Take `CCCCN(c1ccccc1)c1ncnc(N)c1[N+](=O)[O-]`: the call was inactive.

For the compound `O=C(N/N=C/c1cccc(O)c1)c1ccc2c(c1)OCCO2`, the call was inactive.

On to `O=C(NN1C(=O)C2C3C=CC(C4CC34)C2C1=O)c1cccc(Cl)c1` (centres undefined), for which the outcome was inactive.

With `CC(C)(C)n1nc(-c2ccc(F)cc2)c2c(N)ncnc21`, the compound was classed as inactive.

`COc1cc(OC)cc(-c2cc3nc(C)c(CCC(=O)O)c(C)n3n2)c1`: the call was inactive.

Consider `CN(C)CC(C)(C)CNS(=O)(=O)c1ccc(OC(F)(F)F)cc1`, for which the outcome was inactive.

Take `COc1cccc(C2=CC(=O)C[C@H](c3ccc4c(c3)OCO4)C2)c1`: the compound was called inactive.

In the case of `CCCCCCNC(=O)O[C@]12C[C@@H](C(=O)OC)[C@@H](C(=O)OC)C[C@@]1(O)CN(S(=O)(=O)c1ccc(C)cc1)C2`, the result was inactive.

In the case of `COC(=O)CN(c1ccccc1F)S(=O)(=O)c1ccc(C)cc1`, the compound was classed as inactive.

With `CN(CCNC(=O)C1CCN(S(=O)(=O)N2CCOCC2)CC1)CCc1ccccc1`, the result was inactive.

Turning to `O=c1c2cnn(-c3ccccc3)c2nc(-c2cccs2)n1-c1ccc(Cl)cc1`, the compound was classed as inactive.

`NNC(=O)c1cccc(COc2ccc3c(c2)CCC3)c1`: the call was inactive.

Take `S=c1[nH]nc(C2CCCCC2)n1/N=C/c1ccncc1`: the compound was called inactive.

As to `N#CC1=C(N)C(C#N)(C#N)C(c2cccnc2)C2CC(c3ccccc3)CC=C12` (centres undefined), the call was inactive.

For the compound `COc1cc(CC(=O)N(c2ccccc2)c2nc(C)cs2)cc(OC)c1OC`, the outcome was inactive.

Turning to `O=C(CN1C(=O)c2ccccc2S1(=O)=O)Nc1ncc(Cl)cc1Cl`, the call was inactive.

Regarding `Cc1ccc(-n2c(=O)c3c(c4cc(C)ccc4n3C)n(CC(=O)NCC3CCCO3)c2=O)cc1` (centres undefined), the compound was called inactive.

`COc1ccc(C)cc1S(=O)(=O)N(CC(=O)Nc1cc([N+](=O)[O-])ccc1C)c1ccc(C)c(C)c1`: the result was inactive.

For the compound `O=C(c1sc2cc([N+](=O)[O-])ccc2c1Cl)N1CCOCC1`, the outcome was inactive.

In the case of `Cc1cc(=O)[nH]c(N/N=C/c2ccc(C)o2)n1`, the outcome was inactive.

Regarding `Cc1cc(N=Cc2c(O)ccc3cc(Br)ccc23)no1`, the compound was classed as inactive.

As for `CC(=O)Nc1cccc(-c2cnc(N)c(C(=O)c3cccnc3)n2)c1`, the outcome was inactive.

For the compound `O=C(O)c1cc(=O)c2c(OCC(O)COc3cccc4oc(C(=O)O)cc(=O)c34)cccc2o1`, the call was inactive.

In the case of `Cn1cc(SCC(=O)NCC2CCCO2)c2ccccc21` (centres undefined), the call was inactive.

On to `Cc1ccc(-n2c(C)c([N+](=O)[O-])c3ccc(O)c(CN(C)C)c32)cc1`, for which the compound was classed as inactive.

With `NC1=NC(=O)NC1(c1ccccc1)c1ccccc1`, the call was inactive.

In the case of `Cn1nc(-c2ccc(N3CCOCC3)c(NS(=O)(=O)c3ccccc3)c2)c2ccccc2c1=O`, the outcome was inactive.

On to `COc1ccccc1N1CCN(C(=O)CCC(=O)N2CCN(c3ccc(F)cc3)CC2)CC1`, for which the result was inactive.

In the case of `COc1ccc(/C=C/C(=O)OCC(=O)NCc2ccco2)cc1OC`, the outcome was inactive.

As for `COc1ccc2cc(-c3cc(C(=O)OCC(=O)NC4CCS(=O)(=O)C4)c4ccccc4n3)ccc2c1` (centres undefined), the compound was called inactive.

On to `CCOc1ccc(C(=O)NC(=S)N(Cc2ccccc2)Cc2ccccc2)cc1`, for which the compound was classed as inactive.

With `O=C(CCCOc1ccccc1)N1CCN(c2ccccc2)CC1`, the compound was called inactive.

Take `CCn1c(CCNC(=O)c2ccc(OC)cc2)nnc1SCc1ccc(Cl)cc1Cl`: the result was inactive.

Take `CC1S/C(=C(\C#N)C(=O)NCc2ccco2)N(Cc2ccco2)C1=O` (centres undefined): the result was inactive.

`Cc1onc(-c2c(Cl)cccc2Cl)c1C(=O)N[C@@H]1C(=O)N2[C@@H]1SC(C)(C)[C@@H]2C(=O)O`: the result was inactive.

As to `Cc1cc(C)nc(SCC(=O)OCN2C(=O)c3ccccc3C2=O)n1`, the compound was called inactive.

Consider `Nc1ccccc1SC1CC(=O)N(c2ccccc2Cl)C1=O` (centres undefined), for which the outcome was inactive.

For `Cc1ccccc1C(=O)N1CCN(c2ccc(NC(=O)c3ccco3)cc2Cl)CC1`, the result was inactive.

As to `CCOc1ccccc1NC(=O)Cn1c(=O)sc2ccccc21`, the compound was called inactive.

Take `COc1ccc(C(Nc2ccccn2)c2oc(CO)cc(=O)c2O)cc1` (centres undefined): the call was inactive.

As for `CC(=O)c1ccc(NC(=O)c2noc3c2CCC3)cc1`, the result was inactive.

Regarding `O=c1nc(N/N=C/C=C/c2ccccc2)cn[nH]1`, the compound was classed as inactive.

For the compound `Cc1ccc(S(=O)(=O)NC(CC(C)C)C(=O)NCC(c2ccco2)N2CCCCC2)cc1` (centres undefined), the result was inactive.

With `COc1ccc(S(=O)(=O)NC(CC(=O)NCc2ccco2)C(C)C)cc1` (centres undefined), the compound was classed as inactive.

With `Cc1nnc(SCC(=O)N2CCC(c3noc4ccc(F)cc34)CC2)s1`, the call was inactive.

Regarding `CCC(=O)NC(=S)Nc1ccccc1C(F)(F)F`, the outcome was inactive.

`COc1ccc(NC(=O)C[C@H]2C(=O)N(CCc3ccccc3)C[C@@H]2c2ccc(OC)cc2)cc1`: the outcome was inactive.

For the compound `CC(C)c1cc(NC(=O)c2ccccc2)cc(C(C)C)c1O`, the result was inactive.

Consider `O=C1OCC2=C1C(c1ccc3c(c1)OCO3)c1cc3c(cc1O2)OCO3` (centres undefined), for which the call was inactive.
